The record followed here is PubChem BioAssay AID1745850 (National Center for Advancing Translational Sciences (NCATS), 2022).

Each structure is given as a SMILES string. The whole screen tested about 2,100 compounds, of which about 260 (12%) were called active. Roughly 58% stayed inconclusive and do not appear here. The list shows a part of the results. Unmarked numbers belong to inactive results. Calls come from the whole dose curve; as a rule, active = well fitted cell-killing curve with a large enough effect; inconclusive = small, poorly fitted or top-dose-only effect, or effect the other way; inactive = flat fitted curve, though single readings scatter.
Potency is the fitted concentration of half-maximal effect.

A short description of the test: Viability Counterscreen for Confirmatory qHTS for Inhibitors of ATXN expression. Note: nearly all actives have a fitted effect of over 50% in size. To be noted: HEK-293 ATXN2-luc cells viability, CellTiter-Fluor, 24 h; activity change, negative = cytotoxicity: at the top concentration. From the text:
PI: Daniel Scoles Ph.D. University of Utah School of Medicine, Salt Lake City, Utah MLPCN Grant: NS073009 Spinocerebellar ataxia type 2 (SCA2) is a multisystem neurodegenerative disease caused by a dominantly acting mutation leading to expansion of a polyQ domain in the ataxin-2 protein (ATXN2). SCA2 patients develop progressive ataxia and later lose function in other neuronal systems. Prominent parkinsonian signs develop in some patients. Like many neurodegenerative disorders, no symptomatic or disease-modifying treatments are known. The primary objective of the proposed research is to identify compounds inhibiting ATXN2 expression and to test them for efficacy in SCA2 mouse models. We have developed a cell-based assay paired with an in vivo mouse model using identical luciferase expression constructs. This approach takes advantage of an ATXN2-luciferase transgene, with the luciferase gene flanked by the upstream and downstream portions of the ATXN2 gene. Here we describe a 5-7 dose quantitative high thoroughput screen (qHTS) for compounds lowering ATXN2 expression. We screened the NIH Molecular Libraries Small Molecule Repository (MLSMR) and NCGC's mechanistically annotated (MIPE) and drug repurposing (NPC) collections of compounds for lowering expression of an ATXN2-luciferase reporter in HEK-293 cells. The assay is a multiplexed cell viability assay to ensure target reduction in the absence of cytotoxicity. Secondary qHTS assays included a CMV-luciferase reporter expressed in HEK-293 cells as well as a biochemical assay using recombinant luciferase to detect inhibitors of the reporter enzyme. Compounds that inhibit ATXN2 expression but is not cytotoxic were selected for confirmatory and secondary screens.
PROTOCOL TABLE (as described by Inglese J, Shamu CE and Guy RK. 2007) SEQUENCE No. (e.g., 1, 2, 3, etc.); […] (e.g., Cells, Incubation, Reagent, etc.); VALUE; DESCRIPTION. 1; Cells; 4 uL; white, solid bottom, 1536-well Greiner assay plate. 2; Incubation; 2 hr; 37 degree C in 5% humidified CO2. 3; Compounds; 23 nL; Kalypsis pintool (Wako USA) equipped with a 1536-well pin head. 4; Incubation; 24 hr; 37 degree C in 5% humidified CO2. 5; Reagent; 1 uL; Gly-Phe-7-Amino-4-trifluoromethylcoumarin. 6; Incubation; 30 min; 37 degree C in 5% humidified CO2. 7; Detection; Fluorescence; ViewLux plate reader (PerkinElmer). 8; Reagent; 3 uL; SteadyGlo luciferase solution (Promega). 9; Incubation; 5 min; room temperature. 10; Detection; Luminescence; ViewLux plate reader (PerkinElmer). NOTES (numbers refer to Sequence numbers above) 1. S2 cells expressing ATXN2-luciferase reporter were suspended in phenol-red free DMEM and dispensed in assay plates using a Multidrop Combi dispenser (Thermo Fisher Scientific). Wells containing medium only were plated on each plate, and values were used to normalize (100% inhibition) in the luciferase and CellTiter-Fluor assays. 2. Assay plates were incubated. Evaporation was prevented by covering assay plates with metal lids containing holes to allow gas diffusion. 3. Compounds were added in a dose response manner with the final concentrations of 57, 11.4, 2.28, 0.46, 0.091, 0.018, 0.0037 uM. Vehicle-only plates, with DMSO being pin-transferred to columns 5-48, were inserted uniformly at the beginning and the end of each library to monitor and record any shifts in assay performance. 5. 125 uM Gly-Phe-7-Amino-4-trifluoromethylcoumarin (MP Biomedicals) working concentration was used at a final concentration of 25 uM. 7. To assess cell viability; the assay plates were read using the ViewLux high-throughput CCD imager (PerkinElmer), wherein single end-point fluorescence measurement was acquired (excitation 405/10; emission 540/25 nm). 8. Detection reagent SteadyGlo Luciferase (Promega) was added to the assay plate. 10. Luminescence is then measured on the ViewLux imager equipped with a clear emission filter using a 2 sec exposure. […]
Background: A counterscreen serves to expose hits that act by an unwanted route or on another target.
For the compound `Cc1ccc(OCC(=O)c2cc(C)n(Cc3cccs3)c2C)c([N+](=O)[O-])n1`, the “activity change, negative = cytotoxicity” value was -23.1% [at 57.5 µM].

Consider `COc1ccc(-c2csc(NC(=O)c3ccccc3NS(=O)(=O)c3ccc(F)c(F)c3)n2)cc1`, for which the Potency was 5.62 µM (active).

Turning to `NNc1ncnc2sc3c(c12)CCC3`, the “activity change, negative = cytotoxicity” value was -29.5% [at 57.5 µM].

Turning to `CC(O)(c1ccccc1)c1nc(-c2ccncc2)cs1` (centres undefined), the “activity change, negative = cytotoxicity” value was -3.76%.

In the case of `CCCNC(=O)c1ccc2c(=O)c(O)c(-c3ccc(C)cc3)[nH]c2c1`, the “activity change, negative = cytotoxicity” value was -21.6% [at 57.5 µM].

For `Cc1ccc(N/C(N)=N/c2nc(C)cc(N3CCCCC3)n2)c(C)c1`, the Potency was 3.16 µM (active).

Turning to `CCOc1cc(C=C(C(=O)OC)C(=O)OC)ccc1OCc1ccc([N+](=O)[O-])cc1`, the Potency is 28.2 µM (active).

`CCn1c2ccccc2c2cc(NC(=O)COC(=O)Cc3cn4ccsc4n3)ccc21`: the “activity change, negative = cytotoxicity” value was -4.46%.

Take `COc1ccc(C)cc1Nc1nc(C)nc2sc(C)cc12`: the “activity change, negative = cytotoxicity” value was -13.3%.

As to `COC(=O)c1ccsc1NC(=O)CN1CCN(Cc2ccc3c(c2)OCO3)CC1`, the “activity change, negative = cytotoxicity” value was -20.4% [at 57.5 µM].

With `OCCNc1c2ccccc2nc2c(F)c(F)c(F)c(F)c12`, the “activity change, negative = cytotoxicity” value was 19.5% [at 57.5 µM].

Regarding `O=C(N/N=C\c1c(O)ccc2ccccc12)c1ccc(S(=O)(=O)N2CCCCC2)cc1`, the “activity change, negative = cytotoxicity” value was -12.7% [at 57.5 µM].

`Cc1ccc(SC2=C(Sc3ccc(C)cc3)C(=O)c3ccccc3C2=O)cc1`: the “activity change, negative = cytotoxicity” value was -12.3% [at 57.5 µM].

In the case of `CC(C)(C)c1ccc(NC(=O)N2CCCN(c3c(Cl)cncc3Cl)CC2)cc1`, the “activity change, negative = cytotoxicity” value is -10.7% [at 57.5 µM].

On to `CC(=O)c1ccc(S(=O)(=O)N2CCN(CCOc3ccc(Br)cc3)CC2)cc1`, for which the “activity change, negative = cytotoxicity” value was -18.1%.

In the case of `CCn1c2ccccc2c2cc(/C=C(/C#N)C(N)=S)ccc21`, the “activity change, negative = cytotoxicity” value is -21.4%.

As for `CCOC(=O)c1cnc(-n2nc(C)cc2C)nc1NC1CCCC1`, the “activity change, negative = cytotoxicity” value is -24.9%.

Turning to `Cc1cc(Nc2cccc([N+](=O)[O-])c2)n2c(nc3ccccc32)c1C#N`, the Potency is 5.01 µM (active).

`CCCCn1c(SCC(=O)Nc2cc(NC(=O)c3ccco3)ccc2C)nc2ccccc2c1=O`: the “activity change, negative = cytotoxicity” value is -29.7% [at 57.5 µM].

In the case of `CCOc1ccc(C(=O)Nc2ccc(Cc3ccncc3)cc2)cc1Br`, the “activity change, negative = cytotoxicity” value is -20.8% [at 57.5 µM].

On to `C/C(=N\NC(=O)c1cc(-c2cccnc2)nc2ccccc12)c1ccc(O)cc1O`, for which the Potency was 11.2 µM (active).

Take `Cc1[nH]n(-c2ccccc2)c(=O)c1C=Nc1cccc2cccnc12`: the “activity change, negative = cytotoxicity” value was -11.7%.

`COc1cccc(/C=N/Nc2ncnc3c2ncn3Cc2ccccc2)c1O`: the “activity change, negative = cytotoxicity” value is -7.4%.

As to `CC(C)(C)N(Cc1ccc2c(c1)OCO2)C(=O)/C=C\S(=O)c1ccccc1` (centres undefined), the Potency is 17.8 µM (active).

`COc1ccccc1N1CCN(Cc2ccc(O)c3ncccc23)CC1`: the Potency is 2.82 µM (active).

Take `COc1cccc(S(=O)(=O)NCc2ccc(C(=O)Nc3cccc(Cl)c3)cc2)c1`: the Potency was 20 µM (active).

For the compound `CC(/C=C/c1ccc2c(c1)OCO2)=N\NC(=O)c1cccc([N+](=O)[O-])c1`, the “activity change, negative = cytotoxicity” value is -22.2% [at 57.5 µM].

`O=C(c1ccco1)N(CCCN1CCOCC1)c1nc(-c2ccc(Cl)cc2)cs1`: the “activity change, negative = cytotoxicity” value was -12.7%.

Turning to `COc1ccc(CN2CCCN(S(=O)(=O)c3ccc(Br)cc3)CC2)cc1`, the “activity change, negative = cytotoxicity” value was -10.5% [at 57.5 µM].

Turning to `COc1cccc2c1C(=N)c1c(O)c3c(c(O)c1C2=O)CC(O)(C(C)=O)CC3OC1CC(N)C(O)C(C)O1` (centres undefined), the Potency was 4.47 µM (active).

Take `COc1c(C)cccc1C(=O)Nc1ccc(N2CCN(C(=O)c3ccccc3C)CC2)cc1`: the Potency is 25.1 µM (active).

As to `O=S(=O)(c1ccc2nc(COc3ccc(Cl)cc3Cl)[nH]c2c1)N1CCOCC1`, the “activity change, negative = cytotoxicity” value is 3.51%.

Regarding `CN(c1ccc(OCC(=O)N2CCN(c3ccc(F)cc3)CC2)cc1)S(=O)(=O)c1cccs1`, the “activity change, negative = cytotoxicity” value was -11.9%.

On to `Cn1c(/C=C/c2ccc(Cl)cc2)c([N+](=O)[O-])c(=O)n(C)c1=O`, for which the Potency was 22.4 µM (active).

In the case of `Cn1c(SCc2ccc(C(C)(C)C)cc2)nnc1C1COc2ccccc2O1` (centres undefined), the “activity change, negative = cytotoxicity” value is -21.7%.

As for `CCCCOc1ccc(NC2=NC3(CCCC3)N=C(N)N2)cc1`, the “activity change, negative = cytotoxicity” value was -22.7% [at 57.5 µM].

Regarding `O=[N+]([O-])c1c(Nc2ccccn2)cc(Cl)c2nonc12`, the Potency is 11.2 µM (active).

Regarding `COc1ccc2nc(C)cc(NCc3cccc(C(F)(F)F)c3)c2c1`, the Potency was 22.4 µM (active).

For the compound `O=c1c2c(nc3c(-c4ccc(Cl)cc4)c[nH]n13)CCC2`, the “activity change, negative = cytotoxicity” value was -24.2%.

`COc1ccc(NC2=NCC(Cc3ccc(Br)cc3)S2)cc1` (centres undefined): the “activity change, negative = cytotoxicity” value was -15.6%.

As to `CCOC(=O)c1ccc(/C=C2/C=C(c3ccccc3)N(c3ccc(Cl)c(C(=O)O)c3)C2=O)cc1`, the “activity change, negative = cytotoxicity” value was -28.3% [at 57.5 µM].

On to `CCOC(=O)c1c(C)nn(-c2ccc(NC(=O)/C=C/C(=O)O)cc2)c1C`, for which the “activity change, negative = cytotoxicity” value is -10.3% [at 57.5 µM].

In the case of `O=C(CN1C(=O)c2ccccc2S1(=O)=O)Nc1ncc(Cl)cc1Cl`, the “activity change, negative = cytotoxicity” value was 0.426%.

With `O=C(Nc1nonc1-c1ccc(Cl)cc1)c1ccccc1`, the “activity change, negative = cytotoxicity” value was -24.8% [at 57.5 µM].

In the case of `CCOC(=O)Cn1cc(C(=O)c2ccco2)c2ccccc21`, the “activity change, negative = cytotoxicity” value was -8.35%.

Regarding `CC1(C)Cc2c(ccc3ccccc23)C2=C(C(=O)N3CCCC3)C(=O)C(=O)N21`, the “activity change, negative = cytotoxicity” value is -14.3% [at 57.5 µM].

Consider `O=C(Nc1cccc(Cl)c1)c1ccc2c(c1)SC1=NS(=O)(=O)CCN12`, for which the “activity change, negative = cytotoxicity” value is -19.6%.

On to `CCc1ccc(C(=O)NNC(=O)C2CCN(c3ncnc4sc(C)c(C)c34)CC2)cc1`, for which the “activity change, negative = cytotoxicity” value was -21.9%.

Turning to `CN(CCOc1ccc(Br)cc1)CC(O)COc1ccc(C#N)cc1` (centres undefined), the “activity change, negative = cytotoxicity” value was -16.9% [at 57.5 µM].
